# Whole data set: some 2,900 compounds, median “IRF Lucia reporter activity, fold change vs agonist alone” near 0.9, cut for the highest 2% near 2.8. The sample as a whole holds a higher share of the highest values than the screen did.
# Experiments:
# [1] = test system: RAW-Dual; assay: IRF Lucia reporter activity, fold change vs agonist alone; higher = enhanced IRF activity; settings: cytotoxicity flag (confluency mask): not cytotoxic, agonist: MPLA (TLR4) […]
# Outline: (§1)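 RAW-Dual macrophages (50,000 cells/well in DMEM, 384-well plates) received 50 nL of library stock by pin tool, then a PRR agonist 1 h later, and were kept at 37 °C, 5% CO2. After 20 hours, supernatant was read for IRF by QuantiLuc luminescence and for NF-κB by QuantiBlue absorbance at 620 nm. Reporter activity is fold change over agonist-alone wells. Cytotoxic wells had IncuCyte confluency below 70% of agonist controls in both mask sets.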
# [2] = test system: RAW-Dual; assay: IRF Lucia reporter activity, fold change vs agonist alone; cytotoxicity flag (confluency mask): not cytotoxic; higher = enhanced IRF activity
# Outline: as §1
# [3] = agonist: 3'3'-cGAMP (STING) 10 ug/mL
# [4] = library stock concentration (final ~1000-fold dilution): 10 mM
smiles,measurement,setting,value
O=c1cc(N2CCOCC2)oc2c1ccc1ccccc12,IRF Lucia reporter activity,[1]; library stock concentration (final ~1000-fold dilution): 2 mM,1.15
CC1CN(CC(=O)Nc2ccc3c(c2)Cc2cccc(-c4cc(=O)cc(N5CCOCC5)o4)c2S3)CC(C)O1 (configuration not stated) (library stock concentration (final ~1000-fold dilution): 10 mM),IRF Lucia reporter activity,[2]; [3],0.508
same,IRF Lucia reporter activity,[2]; agonist: LPS (TLR4) 0.1 ug/mL,6.62
CC1CN(CC(=O)Nc2ccc3c(c2)Cc2cccc(-c4cc(=O)cc(N5CCOCC5)o4)c2S3)CC(C)O1 (configuration not stated),IRF Lucia reporter activity,[1]; [4],5.96
O=c1cc(N2CCOCC2)oc2c(-c3ccc4c(c3)OCCO4)csc12 (library stock concentration (final ~1000-fold dilution): 10 mM),IRF Lucia reporter activity,[2]; [3],0.12
same,IRF Lucia reporter activity,[2]; agonist: LPS (TLR4) 0.1 ug/mL,0.269
O=c1cc(N2CCOCC2)oc2c1ccc1ccccc12 (library stock concentration (final ~1000-fold dilution): 2 mM),IRF Lucia reporter activity,[2]; [3],0.778
same,IRF Lucia reporter activity,[2]; agonist: LPS (TLR4) 0.1 ug/mL,1.01
O=c1cc(-c2cccc3c2Sc2ccccc2S3)oc(N2CCOCC2)c1 (library stock concentration (final ~1000-fold dilution): 10 mM),IRF Lucia reporter activity,[2]; [3],0.647
same,IRF Lucia reporter activity,[2]; agonist: LPS (TLR4) 0.1 ug/mL,5.22
O=c1cc(-c2cccc3c2Sc2ccccc2S3)oc(N2CCOCC2)c1,IRF Lucia reporter activity,[1]; [4],6.25
CC1(c2cc(-c3cncnc3)c(F)cc2F)CCSC(N)=N1 (configuration not stated),IRF Lucia reporter activity,[1]; [4],0.717
CC1(c2cc(-c3cncnc3)c(F)cc2F)CCSC(N)=N1 (configuration not stated) (library stock concentration (final ~1000-fold dilution): 10 mM),IRF Lucia reporter activity,[2]; [3],0.823
same,IRF Lucia reporter activity,[2]; agonist: LPS (TLR4) 0.1 ug/mL,0.805
CCC(C)Nc1cc(C(=O)NC2CC3CCC(C2)N3c2ccc(C(=O)C3CC3)cn2)c(C)cc1C(N)=O (configuration not stated) (library stock concentration (final ~1000-fold dilution): 10 mM),IRF Lucia reporter activity,[2]; [3],0.482
same,IRF Lucia reporter activity,[2]; agonist: LPS (TLR4) 0.1 ug/mL,0.924
CCC(C)Nc1cc(C(=O)NC2CC3CCC(C2)N3c2ccc(C(=O)C3CC3)cn2)c(C)cc1C(N)=O (configuration not stated),IRF Lucia reporter activity,[1]; [4],0.838
C[N+]1(C)C2CCC1CC(OC(=O)C(O)c1ccccc1)C2 (configuration not stated) (library stock concentration (final ~1000-fold dilution): 10 mM),IRF Lucia reporter activity,[2]; [3],1.01
same,IRF Lucia reporter activity,[2]; agonist: LPS (TLR4) 0.1 ug/mL,1.29
N#Cc1ccc(-c2c(-c3ncn[nH]3)sc(N3CCOCC3)c2C#N)c(F)c1 (library stock concentration (final ~1000-fold dilution): 10 mM),IRF Lucia reporter activity,[2]; [3],0.455
same,IRF Lucia reporter activity,[2]; agonist: LPS (TLR4) 0.1 ug/mL,10.2
Cc1ccc(Nc2nccc(N(C)c3ccc4c(C)n(C)nc4c3)n2)cc1S(N)(=O)=O.Cl (library stock concentration (final ~1000-fold dilution): 10 mM),IRF Lucia reporter activity,[2]; [3],0.0722
same,IRF Lucia reporter activity,[2]; agonist: LPS (TLR4) 0.1 ug/mL,0.446
C[N+]1(C)C2CCC1CC(OC(=O)C(O)c1ccccc1)C2 (configuration not stated),IRF Lucia reporter activity,[1]; [4],0.953
N#Cc1ccc2[nH]c(O)c(-c3ccc(CN4CCOCC4)cn3)c2c1,IRF Lucia reporter activity,[1]; [4],1.01
CCS(=O)(=O)O.COC(=O)c1ccc2c(c1)NC(=O)/C2=C(\Nc1ccc(N(C)C(=O)CN2CCN(C)CC2)cc1)c1ccccc1 (library stock concentration (final ~1000-fold dilution): 10 mM),IRF Lucia reporter activity,[2]; [3],0.0841
same,IRF Lucia reporter activity,[2]; agonist: LPS (TLR4) 0.1 ug/mL,0.246
Cc1nnc(NC(=O)c2nc(S(=O)(=O)Cc3ccc(F)cc3)ncc2Cl)s1 (library stock concentration (final ~1000-fold dilution): 10 mM),IRF Lucia reporter activity,[2]; [3],0.0452
same,IRF Lucia reporter activity,[2]; agonist: LPS (TLR4) 0.1 ug/mL,0.308
COC(=O)C(CC(C)C)NC(=O)c1ccc(NCC(N)CS)cc1-c1cccc2ccccc12.O=C(O)C(F)(F)F (configuration not stated),IRF Lucia reporter activity,[1]; [4],0.882
COc1ccc2cc(-c3[nH]c(-c4ccc(S(C)=O)cc4)nc3-c3ccncc3)ccc2c1 (configuration not stated),IRF Lucia reporter activity,[1]; [4],0.798
CN(C)CCOc1ccc(-c2nc(-c3ccncc3)c(-c3ccc4c(c3)CC/C4=N\O)[nH]2)cc1,IRF Lucia reporter activity,[1]; [4],1.04
CCn1c(=O)c(-c2cc(NC(=O)Nc3ccccc3)c(F)cc2Br)cc2cnc(NC)cc21 (library stock concentration (final ~1000-fold dilution): 10 mM),IRF Lucia reporter activity,[2]; [3],0.671
same,IRF Lucia reporter activity,[2]; agonist: LPS (TLR4) 0.1 ug/mL,0.268
COc1ccc2cc(-c3[nH]c(-c4ccc(S(C)=O)cc4)nc3-c3ccncc3)ccc2c1 (configuration not stated) (library stock concentration (final ~1000-fold dilution): 10 mM),IRF Lucia reporter activity,[2]; [3],0.0441
same,IRF Lucia reporter activity,[2]; agonist: LPS (TLR4) 0.1 ug/mL,0.466
CN(C)CCOc1ccc(-c2nc(-c3ccncc3)c(-c3ccc4c(c3)CC/C4=N\O)[nH]2)cc1 (library stock concentration (final ~1000-fold dilution): 10 mM),IRF Lucia reporter activity,[2]; [3],0.992
same,IRF Lucia reporter activity,[2]; agonist: LPS (TLR4) 0.1 ug/mL,3.04
Cc1ccc(Nc2nccc(N(C)c3ccc4c(C)n(C)nc4c3)n2)cc1S(N)(=O)=O.Cl,IRF Lucia reporter activity,[1]; [4],0.646
CCCCCCCCCCCCCC(=S)NCCCCC(NC(=O)OCc1ccccc1)C(=O)Nc1ccccc1 (configuration not stated) (library stock concentration (final ~1000-fold dilution): 10 mM),IRF Lucia reporter activity,[2]; [3],0.949
same,IRF Lucia reporter activity,[2]; agonist: LPS (TLR4) 0.1 ug/mL,1.09
N#Cc1ccc2[nH]c(O)c(-c3ccc(CN4CCOCC4)cn3)c2c1 (library stock concentration (final ~1000-fold dilution): 10 mM),IRF Lucia reporter activity,[2]; [3],0.996
same,IRF Lucia reporter activity,[2]; agonist: LPS (TLR4) 0.1 ug/mL,0.903
CC(C)=CCC[C@](C)(O[C@@H]1O[C@H](CO)[C@@H](O)C(O)[C@H]1O)[C@H]1CC[C@]2(C)[C@H]1[C@H](O)CC1[C@@]3(C)CC[C@H](O)C(C)(C)[C@@H]3[C@@H](O[C@@H]3O[C@H](CO)[C@@H](O)[C@H](O)[C@H]3O[C@@H]3O[C@@H](C)[C@H](O)[C@@H](O)[C@H]3O)C[C@]12C (some centres not stated) (library stock concentration (final ~1000-fold dilution): 10 mM),IRF Lucia reporter activity,[2]; [3],1.16
same,IRF Lucia reporter activity,[2]; agonist: LPS (TLR4) 0.1 ug/mL,1.03
CCS(=O)(=O)O.COC(=O)c1ccc2c(c1)NC(=O)/C2=C(\Nc1ccc(N(C)C(=O)CN2CCN(C)CC2)cc1)c1ccccc1,IRF Lucia reporter activity,[1]; [4],0.215
N#Cc1cccc(-c2c[nH]c3ncnc(N4CCOCC4)c23)c1 (library stock concentration (final ~1000-fold dilution): 10 mM),IRF Lucia reporter activity,[2]; [3],0.11
same,IRF Lucia reporter activity,[2]; agonist: LPS (TLR4) 0.1 ug/mL,0.291
NC1C(O)OC(CO)C(O)C1O (configuration not stated) (library stock concentration (final ~1000-fold dilution): 10 mM),IRF Lucia reporter activity,[2]; [3],0.143
same,IRF Lucia reporter activity,[2]; agonist: LPS (TLR4) 0.1 ug/mL,0.267
O=C(Nc1ccc(OC(F)(F)Cl)cc1)c1cnc(N2CCC(O)C2)c(-c2ccn[nH]2)c1 (configuration not stated) (library stock concentration (final ~1000-fold dilution): 10 mM),IRF Lucia reporter activity,[2]; [3],0.296
same,IRF Lucia reporter activity,[2]; agonist: LPS (TLR4) 0.1 ug/mL,1.27
OCCn1cc(-c2ccc3c(c2)CC/C3=N\O)c(-c2ccncc2)n1 (library stock concentration (final ~1000-fold dilution): 10 mM),IRF Lucia reporter activity,[2]; [3],0.614
same,IRF Lucia reporter activity,[2]; agonist: LPS (TLR4) 0.1 ug/mL,0.658
COC(=O)C(CC(C)C)NC(=O)c1ccc(NCC(N)CS)cc1-c1cccc2ccccc12.O=C(O)C(F)(F)F (configuration not stated) (library stock concentration (final ~1000-fold dilution): 10 mM),IRF Lucia reporter activity,[2]; [3],0.0714
same,IRF Lucia reporter activity,[2]; agonist: LPS (TLR4) 0.1 ug/mL,0.736
OCCn1cc(-c2ccc3c(c2)CC/C3=N\O)c(-c2ccncc2)n1,IRF Lucia reporter activity,[1]; [4],0.784
